# “And” between values parts separate entries of the source, which are not always exact repeats. Equal values may be shown once.
# Test system: SUM149
# Experiment: percent difference in area under dose-response curve of relative cell number, RPMI vs HPLM; higher = drug relatively more effective in HPLM than RPMI (negative = less effective in HPLM)
# Details: treatment time: 72 h; dose range: 10-point, 1 nM to 20 µM; media compared: RPMI vs HPLM
# Procedure: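 SUM149 triple-negative breast cancer cells, 500 cells/well in 384-well plates, were grown in RPMI or human plasma-like medium (HPLM) with 5% dialyzed FBS. They were pin-transferred with an anticancer plus metabolic-inhibitor library in 10-point dose series (20 µM to 1 nM). After 72 h, cells were fixed, stained with bisbenzimide and counted by Acumen plate cytometry. The AUC of relative survival vs dose was computed per medium, and the percent difference in AUC between RPMI and HPLM is reported.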
row,Structure (SMILES),percent difference in area under dose-response curve
1,CCN1CCN(Cc2ccc(-c3cc4c(N[C@H](C)c5ccccc5)ncnc4[nH]3)cc2)CC1,-3.13%
2,CC(=O)[C@]1(O)Cc2c(O)c3c(c(O)c2[C@@H](O[C@H]2C[C@H](N)[C@H](O)[C@H](C)O2)C1)C(=O)c1ccccc1C3=O [Idarubicin_HCl],-49.3%
3,Cc1nc2c(-c3cnc(N)nc3)nc(N3CCOCC3)nc2n1C(C)C,-7.54%
4,FC(F)c1nc2ccccc2n1-c1nc(N2CCOCC2)nc(N2CCOCC2)n1,1.79%
5,CN(CC(=O)N(Cc1ccc(C2CCCCC2)cc1)c1ccc(C(=O)O)cc1)S(=O)(=O)c1c(F)c(F)c(F)c(F)c1F,3.06%
6,C#CC[C@H](c1nc2cc(Cl)ccc2c(=O)n1Nc1ccccc1)N(CCCN)C(=O)c1cccc(Cl)c1F,-7.78%
7,Cc1ccc(C(=O)c2cc(O)c(O)c([N+](=O)[O-])c2)cc1 [Tolcapone],-5.18%
8,CC(C)CC(=O)Nc1n[nH]c2c1CN(C(=O)C1CCN(C)CC1)C2(C)C,-18.5%
9,C=CCc1cccc(/C=N/NC(=O)CN2CCN(Cc3ccccc3)CC2)c1O,-12.9%
10,COc1cc(/C=C/C(=O)N2CCC=CC2=O)cc(OC)c1OC [Piperlongumine],-18.1%
11,CN(C)/N=N/c1[nH]cnc1C(N)=O [Dacarbazine],-9.4%
12,Cc1ccc(NC(=O)c2ccc(CN3CCN(C)CC3)cc2)cc1Nc1nccc(-c2cccnc2)n1 [Imatinib],-5.87%
13,COc1cccc2c(NCc3ccccc3)nc(-n3c(N)nc4ccccc43)nc12,-7.47%
14,CCC1=C[C@@H]2CN(C1)Cc1c([nH]c3ccccc13)[C@@](C(=O)OC)(c1cc3c(cc1OC)N(C)[C@H]1[C@@](O)(C(=O)OC)[C@H](OC(C)=O)[C@]4(CC)C=CCN5CC[C@]31[C@@H]54)C2 [Vinorelbine_Tartrate],-41%
15,CC(=O)O[C@]1(C(C)=O)CC[C@H]2[C@@H]3C[C@H](C)C4=CC(=O)CC[C@]4(C)[C@H]3CC[C@@]21C [Medroxyprogesterone_acetate],0.646%
16,CC(C)(C)c1ccc(S(=O)(=O)NCc2ccc(C(=O)Nc3cccnc3)cc2)cc1,-12.4%
17,CC1(C)CCC(c2ccc(Cl)cc2)=C(CN2CCN(c3ccc(C(=O)NS(=O)(=O)c4ccc(N[C@H](CCN5CCOCC5)CSc5ccccc5)c(S(=O)(=O)C(F)(F)F)c4)cc3)CC2)C1,-1.13% and -0.0577%
18,CC(C)C[C@H](NC(=O)CNC(=O)c1cc(Cl)ccc1Cl)B1OC(=O)C(CC(=O)O)(CC(=O)O)O1,-1.48%
19,CO[C@H]1/C=C\C=C(/C)C(=O)NC2=CC(=O)C(NCCN(C)C)=C(C[C@@H](C)C[C@H](OC)[C@H](O)[C@@H](C)/C=C(\C)[C@@H]1OC(N)=O)C2=O,-30.8%
20,COC1=CC(c2cc3ccccc3[nH]2)=N/C1=C\c1[nH]c(C)cc1C [Obatoclax_mesylate],-8.47%

row,Structure (SMILES),percent difference in area under dose-response curve
1,CC/C(=C(\c1ccccc1)c1ccc(OCCN(C)C)cc1)c1ccccc1 [Tamoxifen_Citrate],-4.18%
2,C[C@@H](Oc1cc(-c2cnn(C3CCNCC3)c2)cnc1N)c1c(Cl)ccc(F)c1Cl [Crizotinib],-5.74%
3,CCC(C)(C)C(=O)O[C@H]1C[C@@H](C)C=C2C=C[C@H](C)[C@H](CC[C@@H]3C[C@@H](O)CC(=O)O3)[C@H]21 [Simvastatin],-12.1%
4,COc1cc2nccc(Oc3ccc(NC(=O)NC4CC4)c(Cl)c3)c2cc1C(N)=O,5.17%
5,CC[C@@H]1C(=O)N(C)c2cnc(Nc3ccc(C(=O)N[C@H]4CC[C@H](N5CCN(CC6CC6)CC5)CC4)cc3OC)nc2N1C(C)C,-16.8%
6,COc1cc2c(Oc3ccc4[nH]c(C)cc4c3F)ncnc2cc1OCCCN1CCCC1 [Cediranib],1%
7,CN1CC[C@H](c2c(O)cc(O)c3c(=O)cc(-c4ccccc4Cl)oc23)[C@H](O)C1 [Flavopiridol],-2.56%
8,Cc1ccc(C(=O)Nc2ccc(CN3CCN(C)CC3)c(C(F)(F)F)c2)cc1C#Cc1cnc2cccnn12 [Ponatinib],16.9%
9,Cc1nc(Nc2n[nH]c3c2CN(C(=O)N[C@H](CN(C)C)c2ccccc2)C3(C)C)c2sccc2n1,-62.7%
10,COc1cccc2c1C(=O)c1c(O)c3c(c(O)c1C2=O)C[C@@](O)(C(=O)CO)C[C@@H]3O[C@H]1C[C@H](N)[C@@H](O)[C@H](C)O1 [Epirubicin_HCl],-23.5%
11,CCc1c2c(nc3ccc(OC(=O)N4CCC(N5CCCCC5)CC4)cc13)-c1cc3c(c(=O)n1C2)COC(=O)[C@]3(O)CC [Irinotecan],-12.2%
12,CN(C)C/C=C/C(=O)Nc1cc2c(Nc3ccc(F)c(Cl)c3)ncnc2cc1O[C@H]1CCOC1 [Afatinib],2.93%
13,CC(C)=CCC1=C(O)C(=O)c2ccccc2C1=O [Lapachol],10.9%
14,O=C1c2c(O)ccc(O)c2C(=O)c2c(NCCNCCO)ccc(NCCNCCO)c21 [Mitoxantrone],-23.7%
15,O=c1cc(-c2cccc3c2Sc2ccccc2S3)oc(N2CCOCC2)c1,4.24%
16,COc1c(C)c2c(c(O)c1C/C=C(\C)CCC(=O)O)C(=O)OC2 [Mycophenolic_Acid],-8.4%
17,Oc1ccc(/C=C/c2cc(O)cc(O)c2)cc1 [Resveratrol],-1.11%
18,Cc1ccc(C(=O)N(CCCN)[C@@H](c2nc3cc(Cl)ccc3c(=O)n2Cc2ccccc2)C(C)C)cc1 [Ispinesib],-43.4%
19,C=CC(=O)Nc1cccc(Nc2nc(Nc3ccc(NC4CN(CCF)C4)cc3OC)ncc2C(F)(F)F)c1,10.4%
20,O=C(NOC[C@H](O)CO)c1ccc(F)c(F)c1Nc1ccc(I)cc1F,-8.94%

# — the supplement of paper PMC11383364
